Screens deposited in PubChem by several laboratories.
The list is not random: actives were taken first. Their share in the collection is about 2.2%.
MIN6 prolif: inducers of MIN6 beta-cell proliferation, primary screen, ATP luminescence, uHTS | actives 0.29% (n = 330,000) | proliferation, % at 10 µM | MIN6 cells proliferation, ATPlite luminescence, 48 h; cells starved in 0.2% serum; 100% = growth in 10% serum;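 active means compounds whose signal lies at least 3.5 SD above the mean of all wells on their plate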;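 further: 0% = DMSO-treated cells in low-serum medium and 100% = 10% serum control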
Myeloid diff 2: induction of myeloid progenitor differentiation, primary screen, cell-based, flow cytometry, MLPCN library. ER-HoxA9 myeloid progenitors, lysozyme-GFP differentiation. calls only at 10 µM. actives 1% (n = 360,000);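 active means normalized GFP-positive differentiation at or above the plate's own cutoff, the solvent-only control mean plus 3 SD; inconclusive means no clear call, values can overlap the other calls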;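 further: cells exposed to compound for four days before flow analysis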
iPSC survival up: enhancers of single-cell hiPSC survival, primary screen, ATPlite luminescence; 100% = ROCK inhibitor wells, 0% = DMSO; survival enhancement, % at 20 µM; actives 0.044% (n = 360,000); in the data active means survival enhancement above about 18%;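 further: cells exposed to compounds for 16 hours before the ATP read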
H9c2 protect: cardioprotection against H2O2-induced cell death, primary screen, uHTS, H9c2 cells, ATPLite luminescence; H9c2 cardiomyocytes, H2O2 injury protection, 2 h; protection from H2O2 cell death, % at 20 µM; actives 0.63% (n = 360,000); AID 588492, 2011;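 active means compounds giving at least 50% protection of heart cells from peroxide-induced death in the single-dose screen, raw or plate-pattern-corrected value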;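 further: 0% = DMSO wells with peroxide and 100% = DMSO wells without peroxide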
ABCB6 inh 2: ABCB6 transporter inhibitors, primary screen, K562-ABCB6 cells, flow cytometry, MLPCN library | ATP-binding cassette sub-family B member 6 (Homo sapiens), Q9NP58 | K562-ABCB6 porphyrin accumulation, 1 h; hits give low values | fluorescence ratio to DMSO, % at 10 µM | actives 0.19% (n = 360,000);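 active means fluorescence ratio to DMSO below 75%, the collection mean minus 3 SD; inconclusive means too few cells collected in the well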;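 further: signal is porphyrin accumulated inside mitochondria; 100% equals median channel fluorescence of DMSO control wells; lower ratio means ABCB6 inhibition with less porphyrin fluorescence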
Target sequence (Q9NP58 whole entry, looked up): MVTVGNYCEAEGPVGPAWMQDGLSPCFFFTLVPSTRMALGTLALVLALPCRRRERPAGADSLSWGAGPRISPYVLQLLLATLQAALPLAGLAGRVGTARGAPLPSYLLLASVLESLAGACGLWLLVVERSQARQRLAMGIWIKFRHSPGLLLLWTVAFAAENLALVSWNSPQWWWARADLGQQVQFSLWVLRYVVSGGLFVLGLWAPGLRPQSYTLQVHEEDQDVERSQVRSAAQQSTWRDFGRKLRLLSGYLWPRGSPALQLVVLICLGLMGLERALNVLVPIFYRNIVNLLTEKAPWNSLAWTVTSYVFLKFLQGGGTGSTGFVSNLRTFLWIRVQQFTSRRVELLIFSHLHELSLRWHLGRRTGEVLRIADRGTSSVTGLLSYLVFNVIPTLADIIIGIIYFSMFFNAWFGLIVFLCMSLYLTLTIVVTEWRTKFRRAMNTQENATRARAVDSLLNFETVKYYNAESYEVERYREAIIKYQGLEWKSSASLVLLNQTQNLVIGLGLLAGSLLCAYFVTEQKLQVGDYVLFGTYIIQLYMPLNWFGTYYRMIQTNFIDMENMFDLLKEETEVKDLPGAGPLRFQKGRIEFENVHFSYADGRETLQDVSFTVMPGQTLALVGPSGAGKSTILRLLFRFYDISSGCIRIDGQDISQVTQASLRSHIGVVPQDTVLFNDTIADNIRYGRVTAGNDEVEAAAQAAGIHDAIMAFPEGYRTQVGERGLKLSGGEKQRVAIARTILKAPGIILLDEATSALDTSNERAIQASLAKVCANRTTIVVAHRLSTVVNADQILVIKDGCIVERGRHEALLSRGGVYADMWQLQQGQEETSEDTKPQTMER
The depositor's hits bear a star; i = inactive; ? = inconclusive; . = no result given; + = active, no number; ! = not active in a repeat.

SMILES | MIN6 prolif | Myeloid diff 2 | iPSC survival up | H9c2 protect | ABCB6 inh 2
O=S(=O)(/C=C/c1ccccc1)c1ccccc1 | 2 | i | 2 | 0 | 98
CCCc1nnc(NC(=O)c2cc3ccccc3o2)s1 | 0 | + | 0 | -6 | 132
CC(=NCc1cccc(Cl)c1)c1nc(-c2ccco2)oc1O | 0 | + | 2 | -2 | 96
Cc1cc(-c2ccccc2)nc2cc(C(N)=O)nn12 | -3 | i | 1 | 7 | 6.0*
Cc1nc(C)c(-c2nnc(-c3ccccc3Cl)o2)cc1C(=O)NN | 4 | i | 1 | -1 | 93
O=C(NCC(=O)N(Cc1ccco1)C(C(=O)NC1CCCCC1)c1cccnc1)c1cccs1 (centres undefined) | -2 | + | -2 | 2 | 99
Cc1cccc(-n2c(Cc3ccccc3)nnc2SCc2ccc([N+](=O)[O-])cc2)c1 | -6 | i | 1 | 1 | 98
O=C1NCCN1c1ccccc1 | . | i | 29* | -2 | 95
CC(Oc1ccc2oc3ccccc3c2c1)C(=O)NC12CC3CC(CC(C3)C1)C2 (centres undefined) | -6 | i | 1 | -10 | 96
Cc1sc2nc(CSCC(=O)N(C)CC(=O)Nc3ccc(F)cc3)[nH]c(=O)c2c1C | -3 | i | 0 | 54* | 100
COC(=O)c1c(NC(=O)c2cccnc2)sc(C)c1C | -2 | i | -2 | 12 | 94
C[C@]12CCC(=O)C[C@@H]1CC[C@@H]1[C@@H]2CC[C@]2(C)C=CC[C@@H]12 | -2 | i | -2 | -17 | 101
O=C(N/N=C/c1cn(-c2ccccc2)nc1-c1ccc(F)cc1)c1ccc2c(c1)OCO2 | -2 | i | -1 | 29 | 97
CCOc1cccc(/C=N/Nc2ccc(S(=O)(=O)N(CC)CC)cn2)c1O | -6 | ? | -1 | 57* | 90
CN(C)C(=O)/C=C\c1cn(-c2ccccc2)nc1-c1ccc2c(c1)OCCO2 | -2 | i | -3 | 52* | 98
C#CCOCCOCCOCCNc1nc(N2CCN(C(=O)[C@H]([C@@H](C)O)n3cc(CCCCN)nn3)CC2)nc(N2CCN(C(=O)[C@H](CCCCN)n3cc(CCCC)nn3)CC2)n1 | 0 | + | -2 | 8 | 99
CC(=O)c1cccc(NC(=O)C(C)OC(=O)Cc2n[nH]c(=O)c3ccccc23)c1 (centres undefined) | -1 | i | 0 | 77* | 98
O=c1nc(N/N=C/c2ccccn2)cn[nH]1 | -1 | ? | -4 | 55* | 101
O=C(Cn1[nH]c(=O)c2ccccc2c1=O)NC1CCCCCC1 | -1 | i | -1 | 78* | 98
CCOC(=O)c1ccc(N=NN(C)C)cc1 | -2 | i | 1 | 2 | 98
COc1cc(NC(=S)N2CCN(C/C=C/c3ccccc3)CC2)cc(OC)c1 | -4 | + | 1 | -3 | 397
CC1CCC/C(=C\Nc2ccc(O)cc2)C1=O (centres undefined) | -3 | + | 2 | -4 | 104
O=C(NC1CC1)C1CC(=O)N(c2cccc(Cl)c2)C1 (centres undefined) | -1 | + | 0 | 7 | 99
N/C(=N\OC(=O)CCC(=O)O)c1ncc(C(F)(F)F)cc1Cl | 0 | + | 1 | 3 | 172
CCN1/C(=C2/SC(=S)NC2=O)Sc2ccccc21 | -2 | i | -2 | -15 | 109
SMILES | MIN6 prolif | Myeloid diff 2 | iPSC survival up | H9c2 protect | ABCB6 inh 2
COc1cccc(Nc2nc3ccccc3n3cnnc23)c1 | 0 | i | 0 | 86* | 100
Cc1ccc(CN(C)C(=O)COC(=O)CSc2ccc(C(N)=O)cc2[N+](=O)[O-])cc1 | -6 | . | 1 | 58* | 95
N#C/C(=C/C1=C(N2CCOCC2)C(=C/c2ccc(Cl)cc2Cl)/CC1)C(=O)Nc1ccccc1F | . | + | 2 | -1 | i
CN(C)CCNC(=O)c1ccc2c(=O)n(Cc3ccc(Cl)cc3)c(=S)[nH]c2c1 | -7 | + | 0 | 3 | i
Cc1ccc(C)c(NC(=O)CN(C)C(=O)c2cccc(-n3cccc3)c2)c1 | 1 | i | 0 | -1 | 98
CCCCC(=O)N1CCCC(C(=O)OCC)C1 (centres undefined) | -4 | + | 0 | -2 | 100
Oc1c(C=NCc2ccncc2)sc2ccccc12 | -1 | . | . | . | .
CC(C)NC(=O)c1cc2c(=O)n3ccccc3nc2s1 | 0 | i | 0 | 2 | 79
COc1cc(C(=O)NNC(=O)c2ccc3ccccc3n2)cc(OC)c1OC | -5 | i | 0 | 61* | 97
CC(NC(=O)c1ccco1)C(c1cccs1)N1CCN(c2ccccc2F)CC1 (centres undefined) | -1 | + | -2 | 6 | 106
CCOc1ccc2noc3c2c1C(=O)c1ccccc1-3 | -4 | i | -2 | 27 | 299
O=S(=O)(NCC(c1ccco1)N1CCOCC1)c1ccc(Cl)cc1 (centres undefined) | 0 | i | 0 | 2 | 98
COC(=O)c1nnn(CC(=O)Nc2ccc(C)c(F)c2)c1C(=O)OC | -2 | i | 2 | 0 | 92
O=[N+]([O-])c1cc(C(F)(F)F)ccc1N/N=C/c1cc2ccccc2nc1Cl | -3 | . | . | . | .
COc1cccc(/C=N/NC(=O)C(=O)Nc2ccccc2OC(F)(F)C(F)F)c1O | -5 | + | 3 | 42 | 97
COc1ccc(NC(=O)CSc2n[nH]c(=O)n2Cc2ccccc2)cc1Cl | -1 | i | 1 | -2 | 92
O=C(c1ccccc1)N1CCN(C(=O)c2cccnc2)CC1 | -3 | + | 1 | 3 | 101
C=CCn1c(CNc2ccccc2)nnc1SCC(=O)N/N=C/c1ccc(O)cc1O | -2 | i | -1 | 85* | 95
CCOCC(=O)Nc1nc2c(s1)C(=O)CC(C)(C)C2 | -1 | i | -1 | 8 | 99
CCOC(=O)c1cnc(-n2nc(C)cc2C)nc1NCc1ccccc1 | -6 | i | 2 | 63* | 95
Cn1cnc2cc(NS(=O)(=O)c3ccc(Br)cc3)ccc21 | 0 | i | 4 | -5 | 95
CNC(=S)NC1CC2CCCC(C1)N2Cc1ccco1 (centres undefined) | -2 | i | -1 | 9 | 90
Cc1cc2cc(CNC(=O)C(C)Oc3ccccc3)ccc2n1C (centres undefined) | -6 | i | 0 | 10 | 124
CCOC(=O)C(Cc1ccc(NC(=O)/C(=C/c2ccc(OC(C)=O)cc2)NC(C)=O)cc1)N1C(=O)c2ccccc2C1=O (centres undefined) | -3 | i | -1 | 59* | 95
CCCCC(=O)N(C)c1c(C)nc2ccc(C(=O)N3CCN(C(C)=O)CC3)cn12 | . | i | 0 | 4 | 98
CCOc1cc(C(=O)OCC(=O)Nc2ncc(Cl)c(C)c2Cl)ccc1OCC(=O)N1CCOCC1 | 0 | i | 5 | 3 | 103
